Laboratory results taken from PubChem BioAssay (EPA / NIEHS).
Inconclusive results are not listed. Calls of active or inactive are those of the source. How the source made its calls: active means hit-call score of the fitted dose curve at least 0.9, where 1 is the maximum; inconclusive means response in the unintended direction; inactive means score below 0.9.

Target: human Phosphoinositide 3-kinase alpha (PI3Ka), PIK3CA (gene 5290) (UniProt P42336)
Test: NVS_ENZ_hPI3Ka: NovaScreen (NVS) Enzymatic Assay for human Phosphoinositide 3-kinase alpha (PI3Ka) (AID 2283196)
Method: NVS_ENZ_hPI3Ka is a biochemical, single-readout assay that uses extracted gene-proteins in a cell-free assay. Measurements were taken 1 hour after chemical dosing in a 384-well plate.NVS_ENZ_hPI3Ka is one of one assay component(s) measured or calculated from the NVS_ENZ_hPI3Ka assay. It is designed to make measurements of enzyme activity, a form of enzyme reporter, as detected with fluorescence intensity signals by Fluorescence and electrophoretic mobility shift technology.Data from the assay component NVS_ENZ_hPI3Ka was analyzed into 1 assay endpoint. This assay endpoint, NVS_ENZ_hPI3Ka, was analyzed in the positive analysis fitting direction relative to DMSO as the negative control and baseline of activity. Using a type of enzyme reporter, loss-of-signal activity can be used to understand changes in the enzymatic activity as they relate to the gene PIK3CA. Furthermore, this assay endpoint can be referred to as a primary readout, because this assay has produced multiple assay endpoints where this one serves a enzymatic activity function. To generalize the intended target to other relatable targets, this assay endpoint is annotated to the kinase intended target family, where the subfamily is phosphoinositol kinase.
Binding assays used specific radioligands (tritiated, iodinated) with non-radioactive competitive displacement ligands in agonist or antagonist protocols (as indicated) and various reference compounds and inhibitors to titrate specific binding to receptors and transporters. Most enzyme assays (CYPs, kinases, phosphatases, proteases, HDACs) used recombinant protein and specific substrates (fluorescence mostly, some colorimetric and radioactive) and inhibitors, followed by a biochemical separation of substrate and product. All assays for the biochemical HTS were initially run in duplicate at a single concentration (10 uM for CYP450 assays and 25 uM for all others). Assay-chemical combinations meeting a pre-defined threshold (e.g., 30% inhibition and other criteria defined below) were then run in singleton concentration-response format with maximum concentration of 20 uM for CYPs and 50 uM for all others. Each assay was run with positive and negative controls, and concurrent controls on every plate. The follow-up (secondary) screen tested active chemical-pairs in concentration series, as well as a few additional assays not tested in the primary screen, some selected negative inactives, and several cases re-run in the concentration series for confirmatory purposes.

human Phosphoinositide 3-kinase alpha (PI3Ka), PIK3CA (gene 5290), sequence (P42336 whole entry, looked up): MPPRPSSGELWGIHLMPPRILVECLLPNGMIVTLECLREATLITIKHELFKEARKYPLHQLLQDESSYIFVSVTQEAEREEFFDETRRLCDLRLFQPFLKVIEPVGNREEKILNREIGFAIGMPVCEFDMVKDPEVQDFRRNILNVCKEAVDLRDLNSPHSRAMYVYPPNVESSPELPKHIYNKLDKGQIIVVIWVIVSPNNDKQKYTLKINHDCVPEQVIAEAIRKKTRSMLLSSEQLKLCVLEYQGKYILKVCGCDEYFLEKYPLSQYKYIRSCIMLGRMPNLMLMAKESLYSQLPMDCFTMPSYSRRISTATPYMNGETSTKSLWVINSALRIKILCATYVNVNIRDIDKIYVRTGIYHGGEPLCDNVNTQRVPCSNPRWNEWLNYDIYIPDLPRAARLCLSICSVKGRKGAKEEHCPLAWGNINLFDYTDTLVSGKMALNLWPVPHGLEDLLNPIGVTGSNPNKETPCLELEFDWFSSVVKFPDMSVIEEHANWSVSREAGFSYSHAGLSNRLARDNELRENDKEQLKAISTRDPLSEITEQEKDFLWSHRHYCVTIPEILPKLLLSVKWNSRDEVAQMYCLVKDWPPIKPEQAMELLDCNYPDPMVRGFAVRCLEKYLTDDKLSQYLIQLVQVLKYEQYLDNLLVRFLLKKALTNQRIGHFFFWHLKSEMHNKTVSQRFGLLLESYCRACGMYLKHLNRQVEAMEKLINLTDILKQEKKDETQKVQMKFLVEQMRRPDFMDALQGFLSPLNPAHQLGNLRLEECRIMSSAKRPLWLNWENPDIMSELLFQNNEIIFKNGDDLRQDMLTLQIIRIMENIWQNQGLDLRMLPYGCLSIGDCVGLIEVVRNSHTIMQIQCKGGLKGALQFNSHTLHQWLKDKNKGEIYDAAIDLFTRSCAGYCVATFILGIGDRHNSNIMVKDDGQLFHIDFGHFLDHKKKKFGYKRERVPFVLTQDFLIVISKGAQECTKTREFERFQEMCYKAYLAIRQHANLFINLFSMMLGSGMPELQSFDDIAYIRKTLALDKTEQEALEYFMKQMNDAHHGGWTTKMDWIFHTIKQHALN

SMILES	outcome	AC50
O=C1OC2(c3ccc(O)cc3Oc3cc(O)ccc32)c2ccccc21	inactive	
CC(CO)c1ccccc1 (stereo unspecified)	inactive	
S=c1[nH][nH]c(=S)s1	inactive	
CCCCCCOC(C)=O	inactive	
CC/C(=C(\c1ccccc1)c1ccc(OCCN(C)C)cc1)c1ccccc1		16.1 µM (active)
N#CCCCC(C#N)CCC#N (stereo unspecified)	inactive	
CCOC(=O)C(=O)OCC	inactive	
CC(C)Cc1ccccc1	inactive	
C=CC(=O)OCC(CO)(COC(=O)C=C)COC(=O)C=C	inactive	
C=CC(=O)OCCCCCC	inactive	
Cc1ccc(C(C)(C)O)cc1		25 µM (active)
